{
  "source": "the supplement of paper PMC8728848",
  "test_in_all_cases": "glycan array binding signal (z-score within array); higher = stronger binding",
  "details_in_all_cases": "glycan notation: IUPAC condensed, linker removed",
  "key": {"[1]": {"biological_target": "GlcNAc(b1-3)Gal(b1-4)GlcNAc(b1-3)Gal(b1-4)GlcNAc(b1-2)[GlcNAc(b1-3)Gal(b1-4)GlcNAc(b1-3)Gal(b1-4)GlcNAc(b1-6)]Man(a1-6)[GlcNAc(b1-3)Gal(b1-4)GlcNAc(b1-3)Gal(b1-4)GlcNAc(b1-2)Man(a1-3)]Man(b1-4)GlcNAc(b1-4)[Fuc(a1-6)]GlcNAc", "how_it_was_run": "(§1)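 Glycan array data were curated from 3228 arrays in the Consortium for Functional Glycomics database and kept only where the protein sequence was available. Glycan names were converted to IUPAC-condensed notation, and columns mapping to the same glycan were averaged. The binding signal is a within-array Z-score, averaged across arrays of the same protein sequence at different concentrations or buffers and across linkers. Negative Z-scores can be read as non-binding.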"}, "[2]": {"biological_target": "GlcNAc(b1-3)Gal(b1-4)GlcNAc(b1-3)Gal(b1-4)GlcNAc(b1-3)Gal(b1-4)GlcNAc(b1-2)Man(a1-3)[GlcNAc(b1-3)Gal(b1-4)GlcNAc(b1-3)Gal(b1-4)GlcNAc(b1-3)Gal(b1-4)GlcNAc(b1-2)Man(a1-6)]Man(b1-4)GlcNAc(b1-4)GlcNAc", "how_it_was_run": "as §1"}, "[3]": {"biological_target": "GlcNAc(b1-3)Gal(b1-4)GlcNAc(b1-3)Gal(b1-4)GlcNAc(b1-3)Gal(b1-4)GlcNAc(b1-2)[GlcNAc(b1-3)Gal(b1-4)GlcNAc(b1-3)Gal(b1-4)GlcNAc(b1-3)Gal(b1-4)GlcNAc(b1-6)]Man(a1-6)[GlcNAc(b1-3)Gal(b1-4)GlcNAc(b1-3)Gal(b1-4)GlcNAc(b1-3)Gal(b1-4)GlcNAc(b1-2)Man(a1-3)]Man(b1-4)GlcNAc(b1-4)[Fuc(a1-6)]GlcNAc", "how_it_was_run": "as §1"}, "[4]": {"biological_target": "GlcNAc(b1-3)Gal(b1-4)GlcNAc(b1-3)Gal(b1-4)GlcNAc(b1-3)Gal(b1-4)GlcNAc(b1-3)Gal(b1-4)GlcNAc(b1-2)[GlcNAc(b1-3)Gal(b1-4)GlcNAc(b1-3)Gal(b1-4)GlcNAc(b1-3)Gal(b1-4)GlcNAc(b1-3)Gal(b1-4)GlcNAc(b1-6)]Man(a1-6)[GlcNAc(b1-3)Gal(b1-4)GlcNAc(b1-3)Gal(b1-4)GlcNAc(b1-3)Gal(b1-4)GlcNAc(b1-3)Gal(b1-4)GlcNAc(b1-2)Man(a1-3)]Man(b1-4)GlcNAc(b1-4)[Fuc(a1-6)]GlcNAc", "how_it_was_run": "as §1"}, "[5]": {"biological_target": "GlcNAc(b1-3)Gal(b1-4)GlcNAc(b1-3)Gal(b1-4)GlcNAc(b1-3)GalNAc", "how_it_was_run": "as §1"}, "[6]": {"biological_target": "GlcNAc(b1-3)Gal(b1-4)GlcNAc(b1-6)[GlcNAc(b1-3)Gal(b1-3)]GalNAc", "how_it_was_run": "as §1"}, "[7]": {"biological_target": "GlcNAc(b1-4)GlcNAc(b1-4)GlcNAc(b1-4)GlcNAc(b1-4)GlcNAc", "how_it_was_run": "as §1"}, "[8]": {"biological_target": "GlcNAc6S(b1-3)Gal(b1-4)GlcNAc", "how_it_was_run": "as §1"}, "[9]": {"biological_target": "Man(a1-2)Man(a1-2)Man(a1-6)[Man(a1-3)]Man", "how_it_was_run": "as §1"}, "Man(b1-4)GlcNAc": {"biological_target": "Man(b1-4)GlcNAc", "how_it_was_run": "as §1"}, "[10]": {"biological_target": "Neu5Ac(a2-3)Gal(b1-3)GalNAc(b1-4)[Neu5Ac(a2-3)]Gal(b1-4)Glc", "how_it_was_run": "as §1"}, "[11]": {"biological_target": "Neu5Ac(a2-3)Gal(b1-3)[GlcNAc(b1-6)]GalNAc", "how_it_was_run": "as §1"}, "[12]": {"biological_target": "Neu5Ac(a2-3)Gal(b1-3)[Neu5Ac(a2-6)]GalNAc", "how_it_was_run": "as §1"}, "[13]": {"biological_target": "Neu5Ac(a2-3)Gal(b1-3)]Neu5Ac(a2-3)Gal(b1-4)]GlcNAc", "how_it_was_run": "as §1"}, "[14]": {"biological_target": "Neu5Ac(a2-3)Gal(b1-4)GlcNAc(b1-2)Man", "how_it_was_run": "as §1"}, "[15]": {"biological_target": "Neu5Ac(a2-3)Gal(b1-4)GlcNAc(b1-2)Man(a1-3)[Neu5Ac(a2-3)Gal(b1-4)GlcNAc(b1-2)Man(a1-6)]Man(b1-4)GlcNAc(b1-4)[Fuc(a1-6)]GlcNAc", "how_it_was_run": "as §1"}, "[16]": {"biological_target": "Neu5Ac(a2-3)Gal(b1-4)GlcNAc(b1-2)Man(a1-3)[Neu5Ac(a2-6)Gal(b1-4)GlcNAc(b1-2)Man(a1-6)]Man(b1-4)GlcNAc(b1-4)GlcNAc", "how_it_was_run": "as §1"}, "[17]": {"biological_target": "Neu5Ac(a2-3)Gal(b1-4)GlcNAc(b1-2)[Neu5Ac(a2-3)Gal(b1-4)GlcNAc(b1-6)]Man(a1-6)[Neu5Ac(a2-3)Gal(b1-4)GlcNAc(b1-2)Man(a1-3)][GlcNAc(b1-4)]Man(b1-4)GlcNAc(b1-4)GlcNAc", "how_it_was_run": "as §1"}, "[18]": {"biological_target": "Neu5Ac(a2-3)Gal(b1-4)GlcNAc(b1-3)Gal(b1-4)[Fuc(a1-3)]GlcNAc", "how_it_was_run": "as §1"}, "Neu5Ac(a2-6)Gal": {"biological_target": "Neu5Ac(a2-6)Gal", "how_it_was_run": "as §1"}, "[19]": {"biological_target": "Neu5Ac(a2-6)Gal(b1-4)GlcNAc(b1-2)Man(a1-3)[Gal(b1-4)GlcNAc(b1-2)Man(a1-6)]Man(b1-4)GlcNAc(b1-4)GlcNAc", "how_it_was_run": "as §1"}, "[20]": {"biological_target": "Neu5Ac(a2-6)Gal(b1-4)GlcNAc(b1-3)Gal(b1-4)[Fuc(a1-3)]GlcNAc(b1-3)Gal(b1-4)[Fuc(a1-3)]GlcNAc", "how_it_was_run": "as §1"}, "[21]": {"biological_target": "Neu5Ac(a2-6)Gal(b1-4)GlcNAc6S", "how_it_was_run": "as §1"}, "[22]": {"biological_target": "Neu5Ac(a2-8)Neu5Ac(a2-3)Gal(b1-3)GalNAc(b1-4)[Neu5Ac(a2-3)]Gal(b1-4)Glc", "how_it_was_run": "as §1"}},
  "note": "Only a selection was taken, and the strongest signals are over-represented in it overall.",
  "data": [
    {"binder": "Pwp4 (Candida glabrata) (protein) MGSSHHHHHHSSGLVPRGSHMASVGNPITVSNVCSFPKNWHRTAGFRALTARLGIGIQSDSYKELLNYPGTFQLTTQQSSTTKPNFQISGLVGNIYGLTIVPSYLLVELTGYFVPPVSGEYTFSLEGSDDAAIIFIANPSTFKCGHVEDWPTAYDNDVTVTESIHATRTIYMIEGVAYPIRIAYYNGLSLGKLQASFTDPEGVKRVDWNGYIWRYDSCDTCSYV", "values": [
      {"measurement": "glycan array binding signal (z-score)", "setting": "[1]", "result": 4.62},
      {"measurement": "glycan array binding signal (z-score)", "setting": "[2]", "result": 1.16},
      {"measurement": "glycan array binding signal (z-score)", "setting": "[3]", "result": 5.36},
      {"measurement": "glycan array binding signal (z-score)", "setting": "[4]", "result": 4.3},
      {"measurement": "glycan array binding signal (z-score)", "setting": "[5]", "result": -0.617},
      {"measurement": "glycan array binding signal (z-score)", "setting": "[6]", "result": -0.359},
      {"measurement": "glycan array binding signal (z-score)", "setting": "[7]", "result": -0.442},
      {"measurement": "glycan array binding signal (z-score)", "setting": "[8]", "result": -0.195},
      {"measurement": "glycan array binding signal (z-score)", "setting": "[9]", "result": -0.597},
      {"measurement": "glycan array binding signal (z-score)", "setting": "Man(b1-4)GlcNAc", "result": -0.403},
      {"measurement": "glycan array binding signal (z-score)", "setting": "[10]", "result": -0.275},
      {"measurement": "glycan array binding signal (z-score)", "setting": "[11]", "result": 3.89},
      {"measurement": "glycan array binding signal (z-score)", "setting": "[12]", "result": -0.221},
      {"measurement": "glycan array binding signal (z-score)", "setting": "[13]", "result": -0.455},
      {"measurement": "glycan array binding signal (z-score)", "setting": "[14]", "result": -0.174},
      {"measurement": "glycan array binding signal (z-score)", "setting": "[15]", "result": 1.34},
      {"measurement": "glycan array binding signal (z-score)", "setting": "[16]", "result": 0.37},
      {"measurement": "glycan array binding signal (z-score)", "setting": "[17]", "result": 9.42},
      {"measurement": "glycan array binding signal (z-score)", "setting": "[18]", "result": -0.414},
      {"measurement": "glycan array binding signal (z-score)", "setting": "Neu5Ac(a2-6)Gal", "result": 0.575},
      {"measurement": "glycan array binding signal (z-score)", "setting": "[19]", "result": 1.01},
      {"measurement": "glycan array binding signal (z-score)", "setting": "[20]", "result": -0.388},
      {"measurement": "glycan array binding signal (z-score)", "setting": "[21]", "result": -0.336},
      {"measurement": "glycan array binding signal (z-score)", "setting": "[22]", "result": -0.601}
    ]}
  ]
}
